# Data from PubChem BioAssay (NCATS).
# Results filed as inconclusive are left out. Values without a mark were called inactive. Activity calls are given as the source filed them. The call rests on the fitted dose curve.
# Biological target: Thyroid hormone receptor beta (Homo sapiens) (UniProt P10828)
# Experiment: qHTS assay for small molecule agonists of thyroid hormone receptor beta signaling (AID 588545)
# Settings: TR-UAS-bla GripTite HEK 293, beta-lactamase ratio, agonist mode, 18 h; series mostly up to 76.7 µM; activation: at the top concentration
# Text: NIH Chemical Genomics Center [NCGC]
# U.S. Environmental Protection Agency [EPA]
# National Institutes of Environmental Health Sciences [NIEHS]
# National Toxicology Program [NTP]
# Thyroid hormone receptor (TR) belongs to nuclear hormone receptor superfamily. There are two subtypes for TR: TR-alpha and TR-beta. TR-beta plays a major role in regulating plasma cholesterol levels and it mediates the biological activities of thyroid hormone. Screening environmental chemicals on TR-beta signaling will provide important information for the mechanism of compound action.
# NCGC Assay Protocol Summary
# Using a beta-lactamase reporter-gene under control of the TR response element, a cell-based assay [GeneBLAzer TR-UAS-bla-GripTite assay developed by Invitrogen] was used to measure TR-beta signaling in agonist mode. TR-UAS-bla-GripTite HEK 293 cells were used with assay medium containing 2% charcoal/dextran FBS, 0.1 mM NEAA and 1 mM sodium pyruvate. The assay was performed in clear bottom black Greiner 1536-well plates. T3 was used as a positive control in the screen. Library compounds were measured for their ability to stimulate the reporter gene activity. Compounds were screened in a titration series in 1536-well format. The fluorescence intensity (405 nm excitation, 460/530 nm emission) was measured using an EnVision plate reader. Data was normalized relative to T3 control (10 nM, 100%), and DMSO only wells (basal, 0%). Concentration-response titration points for each compound were fitted to the Hill equation yielding concentrations of half-maximal stimulation (EC50) and maximal response (efficacy) values.
# qHTS protocol for TR-beta beta-lactamase assay in agonist mode
# [Step] [Parameter] [Value] [Description]
# 1. Reagent; 6 uL; 2500 cells/well
# 2. Incubation; 37 C for 4 hrs
# - Dose response; start 3.8 uM, 1:3 dilutions, duplicates in first column
# - Two columns of each 10 and 0.4 nM (finals) concentrations.
# 5. Incubation; 37 C for 18 hrs
# 6. Detection reagent; 1 uL of CCF4-dye
# 7. Incubation; RT for 2 hrs
# 8. Detection; Fluorescence; Envision plate reader
# Thyroid hormone receptor beta (Homo sapiens), sequence (P10828 whole entry, looked up): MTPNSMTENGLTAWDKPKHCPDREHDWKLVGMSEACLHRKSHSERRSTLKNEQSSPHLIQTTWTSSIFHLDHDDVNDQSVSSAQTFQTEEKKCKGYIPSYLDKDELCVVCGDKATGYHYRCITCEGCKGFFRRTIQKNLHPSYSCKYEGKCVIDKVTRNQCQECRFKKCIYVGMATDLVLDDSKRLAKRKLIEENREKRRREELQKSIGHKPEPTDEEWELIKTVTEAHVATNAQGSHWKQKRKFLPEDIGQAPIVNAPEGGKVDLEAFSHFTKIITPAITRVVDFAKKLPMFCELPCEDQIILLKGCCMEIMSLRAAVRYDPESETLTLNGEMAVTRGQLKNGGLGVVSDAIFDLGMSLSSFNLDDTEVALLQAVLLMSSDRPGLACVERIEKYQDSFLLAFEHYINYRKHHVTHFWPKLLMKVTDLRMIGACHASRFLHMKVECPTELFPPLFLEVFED
SMILES,Potency,activation
C/C(=N\NC(=O)Nc1cc(F)cc(F)c1)c1ncccc1C(=O)O,inactive,–
O=P(O)(O)CN(CP(=O)(O)O)CP(=O)(O)O,–,-9.61%
CC(C)C(=O)OCC(C)(C)C(OC(=O)C(C)C)C(C)C (stereo not given),–,-8.1%
COc1cccc(C(=O)NN(C(=O)c2cc(C)cc(C)c2)C(C)(C)C)c1C,–,-27.5%
CC(=NC#N)N(C)Cc1ccc(Cl)nc1,–,2.2%
CCCCCCCCn1sccc1=O,inactive,–
CCOP(=S)(OCC)Oc1nc(Cl)n(C(C)C)n1,–,-3.21%
CCOC(=O)Nc1cccc(OC(=O)Nc2ccccc2)c1,–,-5.49%
CNP(=O)(OC)Oc1ccc(C(C)(C)C)cc1Cl (stereo not given),–,1.83%
C=CCOC(=O)C(C)(C)OC(=O)c1cc(-n2c(=O)cc(C(F)(F)F)n(C)c2=O)ccc1Cl,–,2.73%
O=C(NC(=O)c1c(F)cccc1F)Nc1ccc(Cl)cc1,–,-0.408%
CCC[CH2][Sn](=[O])[CH2]CCC,–,-15.4%
CN/C(=N/[N+](=O)[O-])NCC1CCOC1 (stereo not given),–,23%
CCOP(=S)(OCC)OC(Cl)C(Cl)(Cl)Cl (stereo not given),–,-8.42%
CCN(CC)C(=O)SCc1ccc(Cl)cc1,–,-2.28%
CCOC1Oc2ccc(OS(C)(=O)=O)cc2C1(C)C (stereo not given),–,-0.754%
COC(=O)NS(=O)(=O)c1ccc(N)cc1,inactive,–
Clc1ccc([C@@]2(Cn3cncn3)C[C@@H](Br)CO2)c(Cl)c1,–,-6.23%
CCNc1nc(Cl)nc(NC(C)(C)C)n1,–,-14.5%
O=[N+]([O-])C(Br)Br,–,2.96%

SMILES,Potency,activation
CS(=O)(=O)NC(=O)c1cc(Oc2ccc(C(F)(F)F)cc2Cl)ccc1[N+](=O)[O-],–,-14.2%
O=C(NC(=O)c1c(F)cccc1F)Nc1cc(Cl)c(OC(F)(F)C(F)F)c(Cl)c1,–,-5.07%
CCOP(=S)(OCC)Oc1ccc(S(C)=O)cc1 (stereo not given),–,7.77%
Cn1cc(-c2ccccc2)c(=O)c(-c2cccc(C(F)(F)F)c2)c1,–,0.366%
CSc1nc(NC(C)C)nc(NC(C)C)n1,–,10%
COCc1cnc(C2=NC(C)(C(C)C)C(=O)N2)c(C(=O)O)c1 (stereo not given),–,-6.59%
N#CC(CCc1ccc(Cl)cc1)(Cn1cncn1)c1ccccc1 (stereo not given),–,-4.93%
CCCCOCN(C(=O)CCl)c1c(CC)cccc1CC,–,-2.4%
COC[C@H](C)N(C(=O)CCl)c1c(C)csc1C,–,1.47%
CNC(=O)O/N=C(\C)SC,–,0%
CCSCCSP(=O)(OC)OC,–,13.2%
Clc1ccc(C(Cl)(Cl)Cl)cc1,–,0.285%
[CH3][Sn]([CH3])([Cl])[Cl],–,-1.55%
CC(C)C1(C)N=C(c2nc3ccccc3cc2C(=O)O)NC1=O (stereo not given),–,10.5%
COc1nc(C)nc(NC(=O)NS(=O)(=O)c2ccccc2Cl)n1,–,-16.9%
CCCCCCCCCCCCC1=C(OC(C)=O)C(=O)c2ccccc2C1=O,–,-25.9%
COc1cc(OC)nc(NC(=O)NS(=O)(=O)c2ncccc2C(F)(F)F)n1,–,-6.96%
Clc1ccc(C(c2ccc(Cl)cc2)C(Cl)Cl)cc1,–,2.2%
c1ccc2c(c1)oc1ccccc12,–,-3.24%
CCCCC(C#N)(Cn1cncn1)c1ccc(Cl)cc1 (stereo not given),inactive,–
